# Assay results from PubChem BioAssay AID540256 (National Center for Advancing Translational Sciences (NCATS), 2011).
# Several values for one entry are separate records, joined by “and”; a condition that tells them apart may be missing. Identical values can stand only once. Hit rate of the full screen: of about 300,000 compounds, about 3,700 (1.2%) were called active. About 20% were inconclusive and are not listed. The sample as a whole holds a higher share of actives than the screen did. Unmarked numbers belong to inactive results. The call rests on the fitted dose curve; tested in HEK293 cells.
# Assay: qHTS for Inhibitors of binding or entry into cells for Lassa Virus; further: nearly all actives have a fitted effect of over 50% in size
# Conditions: Lassa virus pseudotype entry inhibition, cell reporter; series mostly up to 37.9 µM; activity change, negative = inhibition: at the top concentration
# On the % scale 0 is the no-effect control and ±100 the full control effect; potency means the concentration at half of the fitted maximal effect.
SMILES,"activity change, negative = inhibition",Potency
O=[N+]([O-])c1cc(Br)c(O)c(/C=N/Nc2nc3ccccc3s2)c1,12.3% [at 46.1 µM],
Cc1nnc(SCC(=O)N2CCc3ccccc3C2)s1,15.2%,
Cc1ccccc1-n1c(SCC(=O)NCc2cccs2)nnc1-c1ccncc1,13.7%,
CCc1ccc(/C=N/NC(=O)c2ccc(OC3CCCC3)cc2)s1,,2 µM (active)
CNC(=O)COC(=O)c1cc(-c2ccc(OC)cc2)nc2ccccc12,-36.8% [at 46.1 µM],
OC1CCCN(c2ncnc3c2nnn3Cc2c(F)cccc2Cl)C1 (stereo not given),,6.31 µM (active)
Cc1cccc(N2CCN(C(=O)CCSCc3ccccc3F)CC2)c1C,-19.8% [at 46.1 µM],
Cc1cc(F)ccc1NC(=S)NCCc1ccccc1,-24.8% [at 46.1 µM],
CC(C)(C)OC(=O)N/N=C/c1cn(-c2ccccc2)nc1-c1cccnc1,-13.6% [at 46.1 µM],
O=C(CSc1nnnn1C1CCCC1)N1CCCCC1,8.28% [at 46.1 µM],
O=C(CSc1ncnc2sccc12)N1CCN(C(=O)c2cccs2)CC1,21.3%,
Cc1ccc(S(=O)(=O)NC(=O)Nc2nc(-c3ccc(F)c(F)c3)cs2)cc1,10.2%,
Cc1cc(C)cc(NC(=O)COc2coc(CN3CCN(c4ccccc4)CC3)cc2=O)c1,-7.74%,
CCC(=O)c1cn(CCOc2ccccc2OC)c2ccccc12,-26.8%,
CCOC(=O)N1CCN(C(=O)c2ccccc2N(Cc2ccccc2)S(=O)(=O)c2ccc(OC)cc2)CC1,,7.08 µM (active)
CCN(c1ccccc1)S(=O)(=O)c1ccc(NC(=O)C(C)(C)C)cc1,,14.6 µM (active)
COc1ccccc1CNC(=O)C(=O)NCC(c1ccco1)S(=O)(=O)c1ccc(F)cc1 (stereo not given),-17.7% [at 46.1 µM],
COc1ccc(-c2csc(NC(=O)c3ccc(N4C(=O)CCC4=O)cc3)n2)cc1OC,0.29%,
COc1cccc(/C(C)=N/Nc2ncc(Cl)cc2Cl)c1,15.6%,
CCCCN1Cc2c(nc3cc(-c4ccccc4)[nH]n3c2=O)C1=O,7.74%,
COC(=O)C(C)Sc1nc2c(c(=O)n(C)c(=O)n2C)n1Cc1cccc(C)c1 (stereo not given),5.84%,
COc1ccc(NS(=O)(=O)c2ccc(N3CCOCC3)c(NC(=O)/C=C/C(=O)O)c2)cc1,0.984%,
O=C(Cc1ccccc1Cl)N1CCOCC1,3.06% [at 46.1 µM],
Cc1nc(N2CCC(C)CC2)c2c(C)c(C(=O)Nc3cc(F)ccc3C)sc2n1,19.3%,
COC(=O)c1ccc(C(=O)OC)c(NC(=S)N2CCN(c3cc(Cl)ccc3C)CC2)c1,,4.47 µM (active)
NS(=O)(=O)c1ccc(CNC(=O)c2cccc(S(=O)(=O)N3CCc4ccccc43)c2)cc1,5.39%,
CC(/C=C/c1ccccc1)=N\NC(=O)C1CC1(C)c1ccccc1 (stereo not given),,1.03 µM (active)

SMILES,"activity change, negative = inhibition",Potency
COc1cc(/C=C/C2=CC(C)(C)NC(=S)N2)cc(OC)c1OC,-7.97% [at 46.1 µM],
O=C(CN1C(=O)c2ccccc2S1(=O)=O)N1CCc2ccccc21,,0.259 µM (active)
COc1ccc(C(=O)Nc2ccc(NC(=O)C(C)C)nc2)cc1,-17.8%,
Cc1ccc(-c2csc(NC(=O)c3cnccn3)n2)cc1C,-0.439%,
Cc1cc(Br)ccc1NC(=S)NC1CCCC1,-13% [at 46.1 µM],
S=C(NN=C1CCN(Cc2ccccc2)CC1)NC1CCCCC1,-5.93%,
O=C(CN1C(=O)c2ccccc2S1(=O)=O)NC1CCCCC1,12.3%,
CCOc1ccc(NS(=O)(=O)c2ccc(C(=O)NC3CCN(Cc4ccccc4)CC3)cc2)cc1,-15.6%,
O=C(c1ccc(N2CCOCC2)c([N+](=O)[O-])c1)N1CCN(c2ccccc2F)CC1,-8.55%,
CN(C)CCCn1c(N)c(C#N)c2nc(C#N)c(C#N)nc21,,15.8 µM (active)
COc1ccc(-c2cc(C(=O)n3cnc4ccccc43)c3ccccc3n2)cc1,-15.2%,
CCN1CCC(N(Cc2ccc(F)cc2)C(=O)Nc2cc(C)ccc2C)CC1,-4.1% [at 46.1 µM],
Cc1cc(C)c(-c2n[nH]c3c2C(c2ccccc2F)N(CCO)C3=O)c(O)c1 (stereo not given),-14.4% [at 46.1 µM],
O=C(CC1Sc2ccccc2NC1=O)NNc1ccc(Cl)c(Cl)c1 (stereo not given),-1.65% [at 46.1 µM],
CCCOc1ccc(C(=O)C(CCC(CNCC)C(=O)c2ccc(OCCC)cc2)CNCC)cc1 (stereo not given),,13 µM (active)
Cc1cc(C)nc(Nc2cc([N+](=O)[O-])ccc2C)n1,-1.28%,
COc1cccc(/C=N/NC(=O)c2[nH]nc3c2CCc2ccccc2-3)c1O,,12.6 µM (active)
CCN(c1ccccc1)S(=O)(=O)c1ccc(C(=O)Nc2nccs2)cc1,-16.5%,
Cc1cccc(N(C(=O)Cc2cccs2)C(C(=O)NCc2ccco2)c2ccncc2)c1 (stereo not given),-4.42%,
CCOc1ncccc1C(=O)Nc1ccc2c(c1)OCCO2,3.99% [at 46.1 µM],
COc1cc2c(cc1O)[C@H](Cc1ccc(Oc3cc(C[C@@H]4NCCc5cc(OC)c(O)cc54)ccc3O)cc1)NCC2,3.88%,
Cc1cc(S(=O)(=O)Nc2ccc(C(=O)NCC(c3ccco3)N3CCCC3)cc2)ccc1F (stereo not given),12.3% [at 46.1 µM],
Cc1c(C)c(C)c(S(=O)(=O)N2CCC3(CC2)OCCO3)c(C)c1C,-5.33%,
CC[C@H]1CN2CCc3cc(OC)c(OC)cc3[C@@H]2C[C@@H]1C[C@H]1NCCc2cc(OC)c(OC)cc21,,580 nM (active) and 184 nM (active)
Cc1cc(C)c(S(=O)(=O)NCC(c2ccc3c(c2)OCO3)N2CCOCC2)c(C)c1 (stereo not given),-16.8%,
O=C(N/N=C/c1ccc(OC(=O)c2ccccc2Cl)cc1)c1ccc(O)cc1,-2.38%,
COc1cc(C(=S)N2CCOCC2)cc(OC)c1OC(=O)c1ccc([N+](=O)[O-])cc1[N+](=O)[O-],-14.6%,

SMILES,"activity change, negative = inhibition",Potency
CCCCOc1ccc(C(=O)NCc2ccncc2)cc1,3.13%,
COc1cccc(NC(=O)c2ccc3c(SCC(=O)O)c4c(nc3c2)CCCC4)c1,17.5% [at 46.1 µM],
CCOc1ccc(S(=O)(=O)Nc2ccc(OC)nc2)cc1,-16% [at 46.1 µM],
Cc1sc2ncnc(N3CCC(C(=O)NNC(=O)c4ccc(F)cc4)CC3)c2c1C,-25.3%,
CCN(CC)c1ccc(S(=O)(=O)N2CCCCC2)cc1NC(=O)C1=COCCO1,-10.3%,
O=C(NCc1cccnc1)c1cn(-c2ccccc2)nc1-c1cccs1,17.4%,
O=c1[nH]c(NCCO)nnc1Cc1ccc(Cl)cc1,4.68%,
Cc1cc(C)c(C=NNc2nc3c([nH]2)c(=O)n(C)c(=O)n3C)c(C)c1,-2.72% [at 46.1 µM],
CCOc1cc2ccccc2cc1C(=O)Nc1ccccn1,12% [at 46.1 µM],
COc1ccc2nc(Nc3nc(-c4ccncc4)cs3)sc2c1,-4.91% [at 46.1 µM],
CC1CCN(C2=NC(=O)/C(=C/c3ccc(O)cc3)S2)CC1,-27.1%,
CCc1c(Nc2ccccc2Cl)nc(N)[nH]c1=O,2.83% [at 46.1 µM],
NC1=NOC(=O)C1C1CCCCC1 (stereo not given),-19.2% [at 46.1 µM],
Cc1cccc(N=C2NN=C(c3c[nH]c4ccccc34)CS2)c1,,14.6 µM (active)
O=C1NC(=O)C(CCc2ccccc2)(c2ccccc2)N1 (stereo not given),-11.9%,
c1ccc(-c2cc3c(NCC4COc5ccccc5O4)ncnc3s2)cc1 (stereo not given),,11.6 µM (active)
CCOC(=O)C1=C(NC(=S)NC(=O)c2ccccc2)c2ccccc2CC1(C)C,,1.41 µM (active)
O=C(c1cn(-c2ccccc2)nc1-c1cc2ccccc2oc1=O)N1CCOCC1,-3.07% [at 46.1 µM],
O=C(NC(=S)Nc1ccc(Br)cc1F)C1CCCCC1,-27.3%,
CCOC(=O)C1CCN(C(=O)CN2C(=O)NC(C)(c3ccc4cc(OC)ccc4c3)C2=O)CC1 (stereo not given),-0.475% [at 46.1 µM],
Cc1ccc(Nc2nnc(SCc3ccccc3)s2)cc1,4.02%,
CCC(=O)c1ccc(OC(=O)/C=C/c2cc(OC)c(OC)c(OC)c2)cc1,18.5% [at 46.1 µM],
Cc1ccc(-n2c(/C=C/c3cccc(C(F)(F)F)c3)nc3ccccc3c2=O)cc1,22.9% [at 46.1 µM],
CSCCC1NC(=O)N(CC(=O)Nc2cccc(S(=O)(=O)N3CCCCCC3)c2)C1=O (stereo not given),-11.3% [at 46.1 µM],
CN(CCc1ccccn1)C1CCCN(S(=O)(=O)c2ccccc2Cl)C1 (stereo not given),-13.5% [at 46.1 µM],
CC(C)(C)C(=O)Nc1cccc(-c2ccc[nH]2)n1,-16.2% [at 46.1 µM],
Cc1ccc(NC(=O)C2CC2)cc1S(=O)(=O)N1CCOCC1,0% [at 46.1 µM],

SMILES,"activity change, negative = inhibition",Potency
O=C(CCNC(=O)c1ccc(Br)cc1)Nc1cccc(S(=O)(=O)N2CCCCC2)c1,-10.2%,
N=C1c2ccccc2-c2ccccc21,-12.6% [at 46.1 µM],
Cc1ccc(N(C(=O)c2sc(C)nc2C)C(C(=O)NC(C)(C)C)c2ccncc2)cc1 (stereo not given),-13.5%,
O=C1NCC(Nc2ccccc2)C(=O)N1 (stereo not given),10.5%,
COc1ccc(C(=O)COC(=O)c2c(C)noc2C)cc1Cl,2.78% [at 46.1 µM],
S=C(Nc1ccccc1)Nc1ccc2ccccc2c1,14.6% [at 46.1 µM],
COc1ccc(CCN(C)CCN2C(=O)c3ccccc3C2=O)cc1OC,11.1%,
Cc1ccc(C(CC(=O)O)NC(=O)c2ccc(S(=O)(=O)N3CCCC3)cc2)cc1 (stereo not given),10.2%,
O=C(Nc1ccccc1Cl)O/N=C(/c1ccccc1)c1ccccn1,-5.93%,
COc1ccc(C(=O)O/N=C(\N)Cc2ccc(Cl)cc2Cl)cc1OC,,20 µM (active)
Cn1cc(/C=C/c2nc3ccccc3c(=O)n2-c2cccc([N+](=O)[O-])c2)c2ccccc21,4.13%,
COc1ccc(CCNCc2c(-c3ccccc3)n(C)c3ccccc23)cc1,,8.91 µM (active)
O=C(Cc1ccc(Br)cc1)N1CCN(c2ccccn2)CC1,4.49%,
OC(CN=c1sc2ccccc2n1CC(O)COc1ccccc1)COc1ccccc1 (stereo not given),,20.6 µM (active)
COc1ccc(-c2cc(=O)oc3cc(OC(C)C(=O)Nc4ccc(CN5CCOCC5)cc4)ccc23)cc1 (stereo not given),-28.8% [at 46.1 µM],
COc1ccc(C(=O)Nc2ccccc2C(=O)N/N=C/c2ccc(O)c(OC)c2)cc1,,0.355 µM (active)
COc1ccc(NC(=O)Nc2ccc3nsnc3c2)cc1,11%,
CCOc1cc(C(C(=O)NCC2CCCO2)N(C(=O)Cn2nnc3ccccc32)c2cccc(OC)c2)ccc1O (stereo not given),11.2%,
Cc1ccc(C)c(OCCC(=O)OCC(=O)NC(=O)NCc2ccccc2)c1,-18.8%,
NC(=O)Cc1nc2scc(-c3ccc(Cl)cc3)c2c(=O)[nH]1,-28.5% [at 46.1 µM],
C=CCN(CC=C)S(=O)(=O)c1ccc(C(=O)Nc2nc3c(s2)CCc2ccccc2-3)cc1,,3.16 µM (active)
CCNC(=S)N1CCN(S(=O)(=O)c2ccc(Cl)s2)CC1,-8.37%,
Cc1cc(C(=O)COc2ccccc2[N+](=O)[O-])c(C)n1-c1cccc(S(=O)(=O)N2CCOCC2)c1,,6.31 µM (active)
Cc1ccc(NC(=O)c2ccc(CSc3ncnc4nc[nH]c34)cc2)c(C)c1,,17.8 µM (active)
